Source: PubChem
A selection: hits, their analogues and other compounds. The true share with any hit is near 21%.
Pf growth 48h: P. falciparum growth inhibition at 48 hours (one generation); P. falciparum luciferase growth in erythrocytes, 48 h; Potency, µM (series often up to 28.7 µM), for the others: at the highest dose activity change, negative = inhibition, usual class: inhibitors; 310,000 tested, 5.9% active; further: potency means the concentration at half of the fitted maximal effect; on the % scale 0 is the no-effect control and ±100 the full control effect
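Read-out is firefly luciferase luminescence from an integrated reporter in P. falciparum, so falling signal marks reduced parasite growth. Infected erythrocytes were at 2% hematocrit and 0.1% parasitemia (final) in Albumax-supplemented RPMI 1640.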
AMA1 RON2 block: disrupts binding of P. falciparum AMA1 to RON2 | AID 720542 | AlphaScreen AMA1-biotinylated RON2 peptide binding | Potency, µM (highest dose often 58.2 µM), for inactives: at the highest dose activity change, negative = inhibition, most hits filed as inhibitors | 360,000 tested, 0.2% active;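 further: potency means the concentration at half of the fitted maximal effect; 0% = vehicle wells and -100% = peptide control; nearly all actives have a fitted effect of over 45% in size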
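AMA1 (3D7) with his tag at 25 nM final met compounds first, then biotinylated RON2 peptide at 25 nM; detection used donor plus acceptor beads, 10 µg/mL apiece, read by AlphaScreen after 30 min at room temperature.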
CHX counter: counter-screen hit for Shiga toxin inhibitors, cycloheximide. 300,000 tested, 12% active. AID 2314. max response, %. cell reporter, cycloheximide protein synthesis inhibition counterscreen; in the data active means max response mostly above about 13%, no sharp cut-off; inactive means mostly below about 14%; further: read at 38.3 µM for the half of the compounds with a filed dose; 0% is about no effect
HCV inh: HCV inhibition; Huh7.5.1 HCVcc-Cre infection, luciferase reporter, 44 h; Potency, µM (titrated, usually from 41.8 µM), for inactives: top-dose activity change, negative = inhibition, actives largely listed as inhibitors; 340,000 tested, 3.4% active; AID 651820; further: potency means the concentration at half of the fitted maximal effect; on the % scale 0 is the no-effect control and ±100 the full control effect
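Compounds are dispensed onto cells plated 4 h earlier at 1,000 per well, with HCVcc-Cre virus (about 0.5 moi) added next. Following 44 h of culture, luminescent signal is measured for 15 sec after 15 min with substrate at room temperature.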
Pf growth 96h: P. falciparum growth inhibition at 96 hours | P. falciparum luciferase reporter growth, 96 h | Potency, µM (top dose mostly 28.7 µM), inactives show at the highest dose activity change, negative = inhibition, hits mostly inhibitors | 320,000 tested, 6.9% active; further: potency means the concentration at half of the fitted maximal effect; on the % scale 0 is the no-effect control and ±100 the full control effect
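Infected RBCs, 2% Hct / 0.05% parasitemia final; luciferase-reporter P. falciparum; cpd 96 h, 37 C, 5% CO2; luciferase detection reagent; luminescence.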
Shiga inhibitor: blocks Shiga toxin action in Vero cells. Vero cells, Shiga toxin protein synthesis inhibition reporter. inhibition, % at 38.7 µM. 290,000 tested, 9.2% active; in the data active means inhibition mostly above about 28%, no sharp cut-off; inactive means mostly below about 43%; further: 0% is about no effect
An asterisk follows results filed as active; ? = inconclusive; / = not tested or not shown; [ ] = dose if it differs, or a comment. Unless noted, the call rests on the fitted dose curve; in most records, active means well fitted curve in the direction sought with a large enough effect; inconclusive means small, poorly fitted or top-dose-only effect, or another doubt; inactive means no such curve, though single readings can be large; an effect the other way counts as inactive or inconclusive.

SMILES	Pf growth 48h	AMA1 RON2 block	CHX counter	HCV inh	Pf growth 96h	Shiga inhibitor
CCOC(=O)[C@@H]1[C@H]2COc3ccc(Br)cc3[C@@H]2N2C(=O)N(c3ccc(Br)cc3)C(=O)[C@@]12C	/	-2%	/	-8%	/	/
O=C(Cc1ccccc1[N+](=O)[O-])NCC(=O)c1ccc2c(c1)OCO2	/	10%	/	2%	/	/
O=C(Nc1ccc(Oc2ccc3ccccc3c2)cc1)c1ccco1	2.1µM*	-1%	7	?	/	47
COc1ccc(C(=O)CN2C(=O)COc3ccccc32)cc1	23%	20%	10	5%	0%	34
Cc1cccnc1NC(=S)NC(=O)/C=C/c1ccccc1	?	78%	31*	13%	10%	78*
COC(=O)c1cn(-c2nc3ccccc3s2)nn1	/	16%	/	/	/	/
Cc1ccnc(NCc2ccccc2O)c1	-7%	4%	14*	2%	9%	/
COc1cc(/C=N/Nc2ccc(S(N)(=O)=O)cc2[N+](=O)[O-])cc(OC)c1O	44%	-7%	-1	-18%	63%	-6
CC(C)CCNC(=O)c1ccc(Cl)c(NC(=O)Cc2ccccc2)c1	?	/	16	-17%	?	45*
CNC(=O)N(O)C1N(/N=C/c2ccc(C)cc2)C(=S)SC1(C)C (configuration not stated)	-17%[0.00184 µM]	11%	-4	4%	16%	3
CC1(C(=O)NCc2ccccc2Br)CCN1C(=O)CCc1ccc(Cl)cc1Cl (configuration not stated)	/	1%	/	/	/	/
CCCCSc1nnc(-c2ccc(OC)cc2)n1C	-3%	-12%	65*	-4%	13µM*	60*
Cc1cccc(OC(=O)c2ccc3nccnc3c2)c1	-3%	34%	2	5%	/	-25
Cc1ccc(-c2cc(C(=O)N/N=C/c3ccc(Cl)cc3)n[nH]2)o1	-23%	-4%	3	-17%	?	3
CC1CCCCN1CCCNc1ccc(C(CC(N)=O)NC(=O)Cc2cccc3ccccc23)cc1[N+](=O)[O-] (configuration not stated)	?	-2%	-2	9%	2.1µM*	-13
O=[N+]([O-])c1cc(C(F)(F)F)ccc1Sc1ccc2ccccc2n1	40%	?	8	-8%	81%	19
Cc1cccn2c(=O)c3cc(C(=O)NC4CCCCC4)c(=N)n(Cc4ccccc4)c3nc12	-5%	-8%	-3	6%	?	-17
Cc1cc(C(=O)COC(=O)c2ccc(O)cc2O)c(C)n1-c1ccc(OC(F)F)cc1	9.3µM*	-1%	/	10µM*	?	/
COc1ccc(C(C)NC(=O)Nc2ccc(C(C)=O)cc2)cc1OC (configuration not stated)	-8%	0%	23*	?	285%	23
Cc1cc(NC(=O)CCN2CCC(C)CC2)ccc1Br	7%	-1%	1	?	?	-11
COc1ccccc1NC(=S)N(Cc1cccnc1)Cc1ccco1	12µM*	-2%	13	7%	-1%	31
Cc1ccc(NC(=O)N(CCCN2CCOCC2)Cc2cc3cc4c(cc3[nH]c2=O)OCO4)cc1	0.93µM*	?	-4	-15%	13µM*	28
Cc1ccc(CCSCC(=O)O)cn1	8%	-6%	-2	19%	2%	-2
COc1ccc(-c2cn(CCC(=O)O)c(C)n2)cc1	6%	-3%	/	-1%	61%	/
CCN(/C=N/c1sc2c(c1C#N)CCCCC2)CC	76%	-5%	52*	?	165%	67*
SMILES	Pf growth 48h	AMA1 RON2 block	CHX counter	HCV inh	Pf growth 96h	Shiga inhibitor
O=C(O)CNC(=O)CC1S/C(=N/N=C2\CSC(=O)N2)NC1=O (configuration not stated)	-15%	40µM*	-4	10%	4%	-9
CCC1Nc2ncnc(N3CCc4ccccc4C3)c2N(Cc2ccc(Br)cc2)C1=O (configuration not stated)	/	-4%	/	/	/	/
Fc1cccc(Cc2noc(CN3CCOCC3)n2)c1	13%	-6%	1	8%	-1%	4
COc1ccccc1[C@]1(C)ON(c2ccccc2C(F)(F)F)C1=O	1µM*	22%	/	?	0.83µM*	/
COc1cccc(C2=Nn3c(nnc3-c3ccc(OC)c(OC)c3)SC2)c1	/	/	3	/	/	7
O=C(CS(=O)(=O)c1ccccc1)Nc1cccnc1	13%	-10%	-2	17%	59%	-16
Cc1ccc(CNC(=O)CCCn2nc(C)c3c(C)n(-c4ccccc4)nc3c2=O)cc1	0%	16%	-6	?	66%	-2
Cn1c(C=O)c(C#CC(C)(C)O)c2ccccc21	-14%	6%	/	?	?	/
CC(=O)Nc1ccc(Nc2ncnc3c2cnn3-c2ccccc2)cc1	135%	3%	41*	?	106%	50*
Cc1ccc(/C=C/C(=O)N2CCN(S(=O)(=O)c3c(C)c(C)cc(C)c3C)CC2)o1	7.4µM*	-13%	-3	6%	?	-8
O=C(NCC(O)c1ccccc1)Nc1cccs1 (configuration not stated)	38%	-7%	24*	4%	56%	70
COc1ccc(-c2c(C(F)(F)F)oc3c(CN4CCN(C)CC4)c(O)ccc3c2=O)cc1	3.3µM*	-19%	-2	3%	?	2
CCOC(=O)Cn1c(=O)c2c(nc3n2CCCCN3c2ccc(OCC)cc2)n(C)c1=O	/	6%	/	19%	/	/
COc1cc(/C=C2\SC(=S)N(CCC(=O)Nc3cccc(O)c3)C2=O)cc(OC)c1OC	?	-3%	8	?	?	/
